MEKK2mut PB1 HTS = MEK5 binding signal on mutant MEKK2 PB1, primary screen, biochemical, multiplex bead flow cytometry, Alexa488-MEK5; AID 1530, 2009; Alexa488-MEK5 binding to MEKK2 mutant; 290,000 tested, 0.35% active; percent response, % at 10 µM; in the data active = percent response above about 24%, passing the limit was not always enough
CHT allo act = CHT positive allosteric modulators, primary screen, cell-based, membrane potential dye, choline EC20. High affinity choline transporter 1 (Homo sapiens), Q9GZV3. CHT-expressing cells; hits give high values; LV-AA mutant CHT in HEK293 cells. B-score at 10 µM. 310,000 tested, 0.49% active;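 active = initial fluorescence not abnormally high and integrated response B-score, plate-corrected, over 3 SD above library mean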
MEKK3 PB1 HTS = modulators of MEKK3-MEK5 PB1 binding, primary screen, biochemical, wildtype MEKK3, multiplex bead flow cytometry, Alexa488-MEK5 | Mitogen-activated protein kinase kinase kinase 3 (Homo sapiens), Q99759 | bead-based flow cytometry, Alexa488-MEK5 binding to MEKK3; actives lie on both sides; 0 = blocked by unlabeled MEK5, 100 = vehicle | binding response (% of control), % at 10 µM | 290,000 tested, 1.4% active;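 active = binding response more than 3 SD above or below the average of its plate-row segment, actives on both sides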;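 note: Alexa488 bead fluorescence after subtracting the streptavidin-only scavenger bead signal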
Target sequence (Q99759 whole entry, looked up): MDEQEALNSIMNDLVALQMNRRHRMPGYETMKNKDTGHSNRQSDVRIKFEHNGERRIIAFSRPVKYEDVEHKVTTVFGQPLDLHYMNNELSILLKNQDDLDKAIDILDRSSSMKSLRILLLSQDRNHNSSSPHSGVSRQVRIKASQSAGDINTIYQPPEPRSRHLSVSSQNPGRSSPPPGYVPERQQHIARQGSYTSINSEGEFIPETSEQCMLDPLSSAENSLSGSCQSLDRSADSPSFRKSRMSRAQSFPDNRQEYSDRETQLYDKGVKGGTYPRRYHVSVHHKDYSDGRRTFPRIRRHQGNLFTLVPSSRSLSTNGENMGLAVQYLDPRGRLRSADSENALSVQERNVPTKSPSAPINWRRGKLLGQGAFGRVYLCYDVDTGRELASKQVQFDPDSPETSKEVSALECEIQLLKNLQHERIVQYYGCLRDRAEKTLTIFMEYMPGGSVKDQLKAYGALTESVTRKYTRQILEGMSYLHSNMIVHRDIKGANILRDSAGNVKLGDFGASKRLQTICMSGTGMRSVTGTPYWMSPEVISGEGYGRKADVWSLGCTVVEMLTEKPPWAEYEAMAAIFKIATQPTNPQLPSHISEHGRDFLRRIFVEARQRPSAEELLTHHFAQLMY
SUMO Mot1 rescue = yeast Mot1-301 growth rescue at high temperature, primary screen, SUMOylation pathway inhibitor project, S. cerevisiae, ATP luminescence, 38.5C; 320,000 tested, 1% active; AID 2716, 2010; growth rescue, % at 18.8 µM; S. cerevisiae Mot1-301 growth rescue; percent above DMSO median, 100 means doubled;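 active = every valid replicate shows activation above 250% relative to neutral control wells; inactive = the rest, any valid replicate at or below 250%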
CHT inh = inhibitors of human choline transporter CHT; AID 488975, 2010; B-score at 10 µM; CHT-expressing cells, membrane potential dye, choline response; hits give low values; 310,000 tested, 0.86% active;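 active = B-score over 3 SD under the library average, and starting fluorescence ratio not unusually high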;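 note: choline stimulus applied at its EC90 after an EC20 pre-addition; B-score computed on integrated fluorescence ratio after choline addition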
MEKK2 WT-MEK5 = modulators of MEK5 binding to wildtype MEKK2, primary screen, biochemical, multiplex bead flow cytometry, Alexa488-MEK5; Alexa488-MEK5 binding to MEKK2 WT; actives lie on both sides; binding response (% of control), % at 10 µM; 290,000 tested, 1.1% active; AID 1531, 2009; in the data active = binding response below about 67% or above about 130%
Yeast Mot1 SUMO = growth restoration of Mot1-301 yeast on galactose, dose response, SUMO pathway inhibitor project, whole organism, S. cerevisiae, ATP luminescence, cherry-picked samples. shares compounds with SUMO Mot1 rescue. S. cerevisiae Mot1-301 galactose growth, 24 h; -100 = growth of slx-deleted rescue strain. growth activity, percent, % at 42 µM. 2,300 tested, under 10 active;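 active = Signal drops as the depositor expects, and the fitted half-maximal dose is no more than ten times the top valid tested dose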;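 note: more negative values mean stronger growth rescue toward the control strain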
Of the large screens only hits and unclear results are named; the others gave an inactive call (follow-up assays come after a bar, where shown). Compounds with a hit are over-represented: about 4.1% of the library has one in this group of screens.

CC1=C/C(=N\OS(=O)(=O)c2ccccc2)C(C(C)C)=CC1=O	SUMO Mot1 rescue 413 | Yeast Mot1 SUMO inactive
CC(c1ccccn1)N(CCN(C)C)C(=S)Nc1cccc(F)c1 (stereo not drawn)	SUMO Mot1 rescue 436 | Yeast Mot1 SUMO inactive
NC(=O)c1ccc(-n2nnnc2SCC(=O)Nc2ccccc2)cc1	none
COc1ccc(N=c2oc3cc(O)ccc3cc2C(=O)NCC2CCCO2)cc1 (stereo not drawn)	none
c1ccc(CCCc2nc(-c3cccnc3)no2)cc1	SUMO Mot1 rescue 628 | Yeast Mot1 SUMO inactive
c1ccc(-c2cc3ccccc3cn2)cc1	SUMO Mot1 rescue 372 (no result: MEKK2mut PB1 HTS, CHT allo act, MEKK3 PB1 HTS, CHT inh, MEKK2 WT-MEK5) | Yeast Mot1 SUMO inactive
COc1ccccc1N1C(=O)N(CC(=O)C(C)(C)C)c2ccccc2S1(=O)=O	none
Cc1ccc2nc3c(cc(C(=O)NC4CCCCC4)c(=N)n3C3CCCCC3)c(=O)n2c1	none
Cc1cccc(C)c1NC(=O)CNC(=O)c1ccc(N2CCCC2)c([N+](=O)[O-])c1	none (no result: MEKK2mut PB1 HTS, CHT allo act, MEKK3 PB1 HTS, CHT inh, MEKK2 WT-MEK5)
C[C@H](OC(=O)NCc1ccc(C(F)(F)F)cc1)[C@@H]1O[C@@]2(C)CCC[C@@H]1O2	none (no result: MEKK2mut PB1 HTS, CHT allo act, MEKK3 PB1 HTS, CHT inh, MEKK2 WT-MEK5)
CCCCN1CCc2[nH]c(=S)[nH]c(=O)c2C1	none
O=C(NCc1ccccc1)c1cccc(COc2ccc(Cl)cc2)c1	SUMO Mot1 rescue active | Yeast Mot1 SUMO inactive
COc1cccc(OC)c1OCC(=O)Nc1ccc(S(=O)(=O)N2CCCC2)cc1	none (no result: MEKK2mut PB1 HTS, CHT allo act, MEKK3 PB1 HTS, CHT inh, MEKK2 WT-MEK5)
COc1ccc(C(=O)N2CCN(Cc3nc(CC4CC4)no3)CC2)cc1	none (no result: SUMO Mot1 rescue)
CCNc1ccc(S(=O)(=O)N(C)C)cc1NCC(=O)Nc1ccccc1Br	SUMO Mot1 rescue 987 | Yeast Mot1 SUMO inactive
CC(C)(C)NC(=O)NC(=O)CN1CCN(S(=O)(=O)c2ccc3c(c2)OCCO3)CC1	SUMO Mot1 rescue 988 | Yeast Mot1 SUMO inactive
Cc1cc(S(=O)(=O)NCC(C)C)ccc1OCC(=O)N1CCOCC1	SUMO Mot1 rescue 867 | Yeast Mot1 SUMO inactive
CCC(C(=O)NCc1cccnc1)n1nc(C)n2c(cc3occc32)c1=O (stereo not drawn)	none
CN(C)C(=O)c1c2c(nc3ccccc13)CCCC2	SUMO Mot1 rescue active | Yeast Mot1 SUMO inactive
COc1ccc(S(=O)(=O)Nc2ccccc2C(N)=O)cc1OC	none
COc1cc(C2CC(=O)Oc3c(C(CCN4CCOCC4)c4ccc(N(C)C)cc4)c(OC)cc(OC)c32)cc(OC)c1OC (stereo not drawn)	none
CCn1cc(CNC(=O)C2CCC(=O)N(Cc3ccc(Cl)cc3)C2)cn1 (stereo not drawn)	none
Cc1ccc(C(=O)NNc2ncnc3c2cnn3C)cc1	SUMO Mot1 rescue active | Yeast Mot1 SUMO inactive
CN(C(=O)CSc1nc(-c2ccccc2)c(-c2ccccc2)o1)C1CCS(=O)(=O)C1 (stereo not drawn)	SUMO Mot1 rescue 543 | Yeast Mot1 SUMO inactive
CCN(CC)c1ccc(N=Cc2ccc(N(CC)CC)cc2O)cc1	none
CCCC(=O)NCc1ccc2c(c1)cc(C)n2C	none
Fc1cccc(Nc2ncnc3sccc23)c1	SUMO Mot1 rescue 655 | Yeast Mot1 SUMO inactive
CC(C)(C)NC(=S)NCc1cccnc1	SUMO Mot1 rescue 978 | Yeast Mot1 SUMO inactive
O=C1CCCc2c1[nH]c1c(Br)cccc21	none
O=[N+]([O-])c1ccc(N/N=C/c2cccnc2)cc1	none
COc1ccc(-c2oc3ccc(-c4cc(OC)c(OC)c(OC)c4)cc3c2C(=O)c2ccc(OC)nc2)cc1	SUMO Mot1 rescue 813 | Yeast Mot1 SUMO inactive
